Screening results as filed in PubChem BioAssay.
PNC assembly inh – perinucleolar compartment assembly inhibition | PC3M PTB-GFP, PNC prevalence imaging, 16 h; stronger effect = lower value | activity change (PNC), negative = inhibition, % at 10 µM | 3.1% of 140,000 active | AID 2417;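 active = readout at or below -70, meaning at least 70% loss of cells showing the perinucleolar compartment, a nuclear body marking cancer cells; inconclusive = readout between -30 and a set limit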;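 note: plate controls were DMSO wells for no effect and camptothecin positive control wells for full effect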
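Compounds are pinned in duplicate onto adhered PC3M cells stably expressing GFP-tagged PTB and incubated 16 h at 37 C. Cells are then fixed, nuclei stained with Hoechst, and PNC-positive cells counted.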
HPGD inh – HPGD (human) dehydrogenase inhibition; P15428; purified HPGD, NADH fluorescence kinetic, PGE2 substrate; Potency, µM, for the others: top-dose activity change, negative = inhibition, usual class: inhibitors; 4.3% of 150,000 active; AID 894; active = well fitted inhibition curve with a large enough effect, not every such curve was filed as active; inconclusive = small, poorly fitted or top-dose-only effect, or another doubt; inactive = no such curve, though single readings can be large or run the other way; note: potency is the fitted concentration of half-maximal effect; % is set by controls: 0 for no effect and ±100 for the full control effect
Target sequence (P15428 whole entry, looked up): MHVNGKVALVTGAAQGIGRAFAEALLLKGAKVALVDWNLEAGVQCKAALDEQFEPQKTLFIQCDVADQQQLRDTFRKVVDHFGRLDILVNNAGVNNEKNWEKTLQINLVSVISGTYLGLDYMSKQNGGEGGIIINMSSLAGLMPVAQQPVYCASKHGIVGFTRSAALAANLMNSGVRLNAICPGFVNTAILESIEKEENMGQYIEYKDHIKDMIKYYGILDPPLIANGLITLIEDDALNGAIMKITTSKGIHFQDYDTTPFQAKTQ
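20 nM HPGD preincubated 15 min at room temperature with compound in 50 mM Tris-HCl pH 8, 0.01% Tween 20. Started with 1 mM NAD+ and 30 uM prostaglandin E2; NADH fluorescence (360/450 nm) read 5 times over 30-s intervals, last minus first.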
GoLoco inh red – RGS12 GoLoco-Gai1 interaction inhibition; Potency, µM (top dose mostly 61.6 µM), for the others: top-dose activity, negative = inhibition, hits mostly inhibitors; Gai1:RGS12 GoLoco peptide FP, rhodamine, 10 min; AID 880; P63096; 0.44% of 230,000 active; active = well fitted inhibition curve with a large enough effect, not every such curve was filed as active; inactive = no such curve, though single readings can be large or run the other way; note: potency is the fitted concentration of half-maximal effect; % is set by controls: 0 for no effect and ±100 for the full control effect; nearly all actives have a fitted effect of over 30% in size
Target sequence (P63096 whole entry, looked up): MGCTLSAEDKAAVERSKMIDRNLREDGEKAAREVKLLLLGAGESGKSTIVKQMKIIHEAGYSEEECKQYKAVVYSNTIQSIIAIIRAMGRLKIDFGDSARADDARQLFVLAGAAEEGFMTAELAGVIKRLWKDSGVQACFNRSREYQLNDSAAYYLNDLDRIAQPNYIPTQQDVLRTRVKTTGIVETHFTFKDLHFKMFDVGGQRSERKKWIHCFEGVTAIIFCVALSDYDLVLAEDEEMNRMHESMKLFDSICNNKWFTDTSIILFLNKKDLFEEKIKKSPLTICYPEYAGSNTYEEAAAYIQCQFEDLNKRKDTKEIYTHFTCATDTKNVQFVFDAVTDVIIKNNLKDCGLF
HttQ103 aggreg – reduces HttQ103-GFP aggregates in PC12 cells | PC12 HttQ103-GFP aggregates, Acumen cytometry, 40 h | Potency, µM (highest dose often 46.1 µM), without a hit: at the highest dose activity change, negative = inhibition, hits mostly inhibitors | 1.1% of 220,000 active | AID 1688; note: potency is the fitted concentration of half-maximal effect; % is set by controls: 0 for no effect and ±100 for the full control effect; nearly all actives have a fitted effect of over 60% in size
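PC12/HTTQ103-GFP, ecdysone-inducible; teb 100 nM; cpd qHTS titration; GFP aggregates read on laser cytometer, Ex 488/Em 500-530 nm.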
HTT ATP protect – cytoprotection in Huntington HTT-Q103 PC12 cell model; Potency, µM (series often up to 56.4 µM), inactives show cytoprotection (ATP increase), most hits filed as activators; PC12 HTT-Q103 induced, cytoprotection, ATP luminescence, 40 h; 0.14% of 230,000 active; note: potency is the fitted concentration of half-maximal effect; % of control where 0% means no effect; nearly all actives have a fitted effect of over 45% in size
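PC12 cells with ecdysone-inducible HTT exon 1 Q103-GFP, induced with 100 nM tebufenozide and co-treated with library compounds in a dose series (1536-well, 1500 cells/well). Cytoprotection read as ATP content by ATPlite luminescence.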
ALDH1A1 inh – inhibitors of human aldehyde dehydrogenase 1A1 | Purified ALDH1A1, NADH fluorescence, propionaldehyde substrate | P00352 | 7.3% of 220,000 active | Potency, µM (series often up to 75.3 µM), without a hit: at the highest dose activity, negative = inhibition, usual class: inhibitors | AID 1030; active = well fitted inhibition curve with a large enough effect, not every such curve was filed as active; inconclusive = small, poorly fitted or top-dose-only effect, or another doubt; inactive = no such curve, though single readings can be large or run the other way;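 note: potency is the fitted concentration of half-maximal effect; plate controls were no enzyme wells and a reference inhibitor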
Starred values were filed as active, the others as inactive; ? = inconclusive; / = not tested or not shown; [ ] = remark or other dose. An excerpt weighted towards active compounds, which were near 11% of everything screened. Unless noted, calls come from the whole dose curve; as a rule, active = well fitted curve in the direction sought with a large enough effect; inconclusive = small, poorly fitted or top-dose-only effect, or another doubt; inactive = no such curve, though single readings can be large; an effect the other way counts as inactive or inconclusive.

SMILES | PNC assembly inh | HPGD inh | GoLoco inh red | HttQ103 aggreg | HTT ATP protect | ALDH1A1 inh
Cn1cc(C(=O)c2ccc(Cl)cc2Cl)cc1C(=O)N/N=C(\N)COc1ccc(F)cc1 | -18.1 | -10.3% | -3.7% | 17.8µM* | -60.9% | 0.8%
O=C(NNC(=S)Nc1ccc(OC(F)F)cc1)c1cc2c(s1)CCCC2 | -0.1 | -19.3% | 0.4% | -1.9% | -3.7%[1.9 µM] | 8.91µM*
CCOC(=O)CCCNC(=O)N1CCc2nc(-c3ccc(OC)cc3C)c3c(c2C1)CO[C@@H](c1ccccc1)C3 | / | -3.7% | 2.5%[14.2 µM] | / | -11.5%[10 µM] | ?
Cc1ccc(C(=O)COC(=O)c2cn3ccccc3n2)cc1 | / | / | -0.7% | 20.5% | -20.7% | 0.4%
COc1ccc(NC(=O)C23CC4CC(C2)CC(c2ccc(C)cc2)(C4)C3)cc1 | ? | -15.4% | -2.8% | -11.1% | 0.9%[10 µM] | -6.1%
CCCNC(=O)CC1C(=O)N(Cc2ccccc2)C(C)c2nc3ccccc3n21 (centres undefined) | 1.1 | 0.4% | 6.0% | 13.7% | 15.6% | 4.8%
COc1ncnc2c1NC1=C(S2)C(=NCCC(=O)O)CC(C)(C)C1 | -14.2 | / | / | 3.0% | 9.0% | 5.01µM*
CC1(C)[C@@H]2CC[C@]1(CC(=O)O)[C@H](Cl)C2 | / | -14.8% | 7.4%[14.2 µM] | / | -6.3%[10 µM] | -3.5%[13.5 µM]
Cc1ccsc1CNC(=O)c1c(-c2ccccc2)noc1C | / | / | 8.7% | -5.1%[9.22 µM] | -19.2%[10 µM] | -5.1%
C[N+]1(C)CC2([N+](=O)[O-])CC=C(Oc3ccccc3)C([N+](=O)[O-])(C2)C1 (centres undefined) | 17.1 | 2.2% | -61.9% | 6.7% | 13.0%[10 µM] | 12.1%
CCc1ccc(/C=C/C(=O)c2c(C)cc(C)[nH]c2=O)cc1 | 21.2 | -8.1% | 0.4% | 25.1µM* | 8.7%[10 µM] | 9.0%
CCc1cc(-c2n[nH]c(=S)n2-c2ccccc2C)cs1 | 35.5 | ? | 14.7% | -8.7% | -18.0% | 8.91µM*
NNC(=O)c1ccc(COc2cccc3cccnc23)cc1 | / | / | 1.1% | -3.8% | 16.6%[10 µM] | 14.1µM*
CCCC[C@H](CC)CN=C(N)NC(N)=NCCCCCCN=C(N)NC(N)=NC[C@@H](CC)CCCC | / | -1.7% | 4.0%[21.6 µM] | / | -27.8%[40.3 µM] | 9.8%[20.9 µM]
COC(=O)CSC1=C(C#N)C(c2ccccc2)CC(=O)N1 (centres undefined) | 14.5 | -19.5% | -11.2% | 3.4% | 0.2%[10 µM] | 15.8µM*
Cn1c(CSc2nnc(SCc3ccccc3)s2)nc2ccccc21 | 26.8 | -26.1% | 6.5% | -5.7% | -44.1% | 25.1µM*
Cc1ccc(F)cc1NC(=S)NCCc1ccccc1 | -5.6 | -27.6% | 3.1% | -15.4% | 1.6%[10 µM] | 21.2%
CCN(CCn1cccn1)Cc1c(C(=O)N2CCCCCCC2)nc2ccc(Cl)cn12 | / | / | -20.8% | 10.8%[9.22 µM] | 2.7%[10 µM] | 3.8%
O=c1ccn(CCc2c[nH]c3ccccc23)c2c1CCCC2 | / | / | 20.0% | -9.8% | -47.2% | 14.1µM*
COc1ccc(-c2nc3ccccc3c(=O)n2NC(=S)N(C)C)cc1 | -16.4 | 14.1µM* | -10.9% | 8.9% | 20.0%[10 µM] | 3.98µM*
CCN1/C(=C2\C(=O)N(c3ccccc3)N=C2C)C=Cc2cc(C)ccc21 | ? | -2.6% | 3.55µM* | -10.1% | -10.2%[10 µM] | 9.9%
O=c1c(O)c(-c2ccc(O)c(O)c2)oc2c(OC[C@@H]3O[C@@H](O)[C@@H](O)[C@H](O)[C@H]3O)c(O)cc(O)c12 | / | ? | -7.2% | / | 12.6%[1.9 µM] | ?
CN1C(=O)C(O)(CC(=O)/C=C/c2ccco2)c2cc(Br)ccc21 (centres undefined) | / | / | 22.2% | 18.3% | 22.1% | 23.8µM*
CCCCNC(=O)CNC(=S)N(CCCN1CCOCC1)Cc1cccs1 | -21.2 | -14.2% | 7.0% | -14.1% | 7.7%[10 µM] | -5.2%
COc1ccc(/C=N/NS(=O)(=O)c2ccccc2)cc1OS(=O)(=O)c1ccc(C)cc1 | -22.8 | -4.1% | 3.8% | -1.5% | 3.1% | 7.08µM*
SMILES | PNC assembly inh | HPGD inh | GoLoco inh red | HttQ103 aggreg | HTT ATP protect | ALDH1A1 inh
CC1(CCc2ccccc2)NC(=O)N(Cc2nnc(-c3ccccc3Br)o2)C1=O (centres undefined) | -21.7 | -7.7% | 5.5% | 4.6% | 14.7%[10 µM] | 12.6%
CCn1c(SCC(=O)C(C)(C)C)nnc1-c1cnccn1 | -100.0* | ? | -1.8% | 5.6% | 9.4%[10 µM] | ?
COc1ccc(OC)c(NC(=O)CSc2ncccc2C(=O)O)c1 | ? | 12.6µM* | -17.8% | -7.7% | 13.2%[10 µM] | ?
Cc1cccc(-n2c(=O)[nH]c3c(C(N)=O)nc(C(C)C)nc32)c1 | -100.0* | ? | 10.0% | -6.1% | 12.8%[10 µM] | -15.5%
CN(C)c1ccc(C(CNS(=O)(=O)c2ccc3ccccc3c2)c2c[nH]c3ccccc23)cc1 (centres undefined) | ? | -3.7% | 2.1% | -1.1% | 5.0%[10 µM] | -8.8%
CC(C(=O)Nc1ccccn1)N1C(=O)C2C3C=CC(C3)C2C1=O (centres undefined) | -7.8 | / | / | 0.5% | -17.7% | 25.1µM*
CCOc1ccc(S(=O)(=O)N2CCN(C(=S)NCc3ccccc3)CC2)cc1 | / | / | 6.9% | 7.8%[9.22 µM] | 11.2%[10 µM] | -6.2%
Oc1ccccc1-c1cc(C(F)(F)F)[nH]n1 | / | / | 4.9% | -23.5%[9.22 µM] | -16.7%[10 µM] | /
c1ccc(-c2cnc(CSc3ncnc4sccc34)o2)cc1 | 316.7 | 3.16µM* | 10.0% | -18.3% | -14.5%[10 µM] | 0.8%
O=C(CCCOc1ccccc1)N1CCCc2ccccc21 | -6.4 | -8.6% | 4.4% | 0.8% | -2.3% | -7.2%
O=C1c2oc3ccc(F)cc3c(=O)c2C(c2ccncc2)N1CCN1CCOCC1 (centres undefined) | ? | -13.3% | 11.6% | 2.0% | 13.6%[10 µM] | -9.8%
CC(C)Oc1ccccc1C1CC(=O)Nc2cc3c(cc21)OCCO3 (centres undefined) | -96.9* | -10.9% | -3.6% | 9.0% | -115.3% | 1.9%
S=C(Nc1ccccc1)N1CCn2c1nc1ccccc12 | -2.2 | 15.8µM* | -1.4% | 9.5% | -16.7% | -9.0%
O=[N+]([O-])c1cccc(-c2n[nH]c(=S)n2Cc2ccccc2)c1 | -12.0 | 25.1µM* | 12.7% | 19.1% | 15.4%[10 µM] | ?
Cc1oc(-c2cccs2)nc1CS(=O)CC(=O)NCCc1ccccc1 (centres undefined) | -27.8 | 31.6µM* | 10.6% | 0.2% | -0.7% | ?
COC(=O)c1cc(C(=O)NCCN2C(=O)S/C(=C\c3cccs3)C2=O)cc([N+](=O)[O-])c1 | ? | -15.5% | -10.1% | 8.1% | 16.1%[10 µM] | ?
COc1c(Cl)ccc(Cl)c1C(=O)O | / | -22.7% | 3.6% | / | / | ?
NC(=O)c1ccc(N=C2C(=O)Nc3ccc([N+](=O)[O-])cc32)cc1 | / | / | 9.9% | / | / | 12.6µM*
CC(=O)Nc1nc(-c2ccccc2)ns1 | -100.0* | -7.0% | 0.2% | -4.5% | -17.4%[10 µM] | 4.3%
O=C(NC1CCCC1)C(c1ccncc1)N(Cc1ccco1)C(=O)c1ccc(-c2ccccc2)[nH]1 (centres undefined) | / | / | 9.7% | ? | 8.3% | ?
COCCNC(=O)/C(C#N)=C/c1cccc(NC(=O)c2ccccc2Cl)c1 | 23.9 | ? | 10.1% | -20.7% | 13.6%[10 µM] | 15.8µM*
